Compound activity (PubChem BioAssay)
Only some compounds are listed: those with a hit (about 3.5% of all), similar ones and a draw of the others.
GPR151 activ – activators of human GPR151; 1% of 650,000 active; activation, % at 11.2 µM; Q8TDV0; PathHunter beta-arrestin GPR151 cells, luminescence; in the data active means activation above about 4.9%
FBW7 activator – activators of human E3 ligase FBW7. 0.13% of 650,000 active. Q969H0. normalized activity (activation), % at 26.1 µM. AlphaScreen FBW7–phospho-cyclin E peptide binding, activator screen; in the data active means normalized activity above about 1.9%;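 further: purified mutant Fbw7 with reduced substrate affinity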
TEAD-YAP block – TEAD-YAP interaction inhibition. HEK-TIYL cells, TEAD-Gal4/YAP UAS-luciferase luminescence. inhibition, % at 9.12 µM. 1.4% of 640,000 active. AID 1259422; in the data active means inhibition above about 32%
MITF inh – human MITF inhibition, primary screen. inhibition, % at 2.6 µM. AlphaScreen MITF homodimerization, bead proximity signal. 0.91% of 650,000 active. O75030; in the data active means inhibition above about 50%
Target sequence (O75030 whole entry, looked up): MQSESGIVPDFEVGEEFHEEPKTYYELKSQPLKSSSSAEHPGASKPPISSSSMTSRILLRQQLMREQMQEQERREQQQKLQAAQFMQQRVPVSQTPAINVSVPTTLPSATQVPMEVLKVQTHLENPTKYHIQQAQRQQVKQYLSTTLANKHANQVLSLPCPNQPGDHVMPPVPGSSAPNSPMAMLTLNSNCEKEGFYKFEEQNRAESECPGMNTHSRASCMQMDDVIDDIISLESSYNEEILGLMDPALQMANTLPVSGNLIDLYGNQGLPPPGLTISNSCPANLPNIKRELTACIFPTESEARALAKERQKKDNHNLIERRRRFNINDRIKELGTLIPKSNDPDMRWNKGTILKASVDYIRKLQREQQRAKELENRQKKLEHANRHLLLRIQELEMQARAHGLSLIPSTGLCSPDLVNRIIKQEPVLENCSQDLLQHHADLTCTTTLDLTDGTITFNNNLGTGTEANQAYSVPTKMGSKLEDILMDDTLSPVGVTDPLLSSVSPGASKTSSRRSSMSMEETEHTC
Hits are given with their value; – = inactive; · = no result shown.

SMILES | GPR151 activ | FBW7 activator | TEAD-YAP block | MITF inh
COc1ccc(S(=O)(=O)Oc2c(OC)cc(C=O)cc2OC)cc1 | – | – | 39 | –
CCCCCCCCNC(=O)c1ccc([N+](=O)[O-])o1 | – | – | 35 | –
CC1=NN(c2cccc(Cl)c2)C(=O)/C1=C/c1cc2c(cc1Cl)OCO2 | – | – | – | –
Cc1cccc(NC(=O)c2cnc(N3CCN(c4ccccn4)CC3)c3ccccc23)n1 | – | – | 40.1 | –
COc1ccc(NC(c2cccnc2)c2ccc3cccnc3c2O)cc1 (stereo unspecified) | – | – | – | 59
CCCOc1ccc(/C(O)=C2\C(=O)C(=O)N(CCCN(C)C)C2c2ccc(OC)c(OC)c2)c(C)c1 (stereo unspecified) | – | – | 32.8 | –
COc1ccc(OC)c(NC(=O)CN2C(=O)CC(c3ccco3)Sc3ccccc32)c1 (stereo unspecified) | – | – | – | –
COc1ccc(CN2CCN(C(=O)c3ccc(S(=O)(=O)c4ccc(F)cc4)c([N+](=O)[O-])c3)CC2)c(OC)c1OC | – | – | 43 | –
Cc1cc(C)cc(OCC(=O)Nc2ccccn2)c1 | – | – | – | –
CCCC(=O)Oc1ccc(N(C(=O)CCC)S(=O)(=O)c2ccc3ccccc3c2)cc1Cl | – | – | – | –
COC(=O)[C@@H]1CCCN1C(=O)CCC1(Cc2ccc(Cl)cc2)CCC(=O)N1 (stereo partly specified) | – | – | – | –
COc1ccccc1N(/C=C1\Sc2ccccc2C1=O)C(C)=O | – | – | 78.6 | –
Cc1nnc(SCc2ccccc2)[nH]c1=O | – | – | – | –
COc1cc(/C=C2\C(=O)N(c3cccc(C(=O)O)c3)N=C2C)c(Br)cc1O | – | – | – | 62
O=C(/C=C\c1ccc(Cl)cc1)Nn1c(-c2ccccc2F)nc2ccccc2c1=O | – | – | – | –
Nc1nc(N)nc(CCCn2c(-c3nonc3N)nc3ccccc32)n1 | – | – | 57 | –
CC(C)(C)NC(=O)c1cccc(NC(=O)c2cccc(O)c2)c1 | – | – | 34 | –
Cc1ccc2oc(-c3cccc(N)c3)nc2c1 | – | – | – | –
COc1ccc(Nc2c(-c3ccccc3)c(=O)c2=O)cc1 | – | – | 60 | –
Cc1cccc(NC(=O)Nc2ccc(-c3cn[nH]c3)cc2)c1 | – | – | – | –
O=C(CN1C(=O)c2ccccc2C1=O)N1CCN(c2ccc(F)cc2)CC1 | – | 2.0 | – | –
c1cnn(-c2ccnc(Nc3ccc(N4CCOCC4)cc3)c2)c1 | – | – | – | –
O=C(Nc1ccc(F)c(Cl)c1)C1CCCO1 (stereo unspecified) | – | – | – | –
COc1ccc(Cl)cc1NC(=O)CN1C(=O)CC(c2ccco2)Sc2ccccc21 (stereo unspecified) | – | – | 45.2 | –
COc1ccc(Nc2ccnc3c(-c4ccc(N)cc4)cnn23)cn1 | – | – | 37 | –
SMILES | GPR151 activ | FBW7 activator | TEAD-YAP block | MITF inh
CCN(C(=O)Cn1cnc2ccccc21)c1cccc2ccccc12 | – | – | – | –
CSc1ccc(CN2CCN(S(=O)(=O)c3ccc(F)cc3)CC2)cc1 | – | – | – | –
Cc1cccc(C(=O)Nc2c(C(=O)N3CCCCC3)cnn2-c2ccccc2)c1 | – | – | – | –
CC/C(C)=N\NC(=O)c1cc(OC)c(OC)c(OC)c1 | – | – | 58.0 | –
COc1cccc(C(C[N+](=O)[O-])c2c[nH]c3ccccc23)c1 (stereo unspecified) | – | – | 54 | –
Cc1cccc2cc3c(nc12)OCC(=O)N(Cc1ccccc1)C3 | – | 26 | 58 | –
CCn1c2ccccc2c2ccc(C3C(C#N)=C(N)OC4=C3C(=O)CCC4)cc21 (stereo unspecified) | – | – | – | –
CCc1cc(C(=O)OC)c(NC(=S)NNC(=O)c2ccc([N+](=O)[O-])c(C)c2)s1 | – | – | – | –
O=C(Cc1ccccc1)Nc1cc(C(=O)O)cc(C(=O)O)c1 | – | – | – | –
CC(=O)c1ccccc1-c1ccc2c(c1)CC(CNC(=O)c1ccc3c(c1)OCCO3)O2 (stereo unspecified) | – | – | 37 | –
CC(=O)O[C@H]1C(=O)[C@@]2(C)[C@H]([C@H](OC(=O)[14c]3[14cH][14cH][14cH][14cH][14cH]3)[C@]3(O)C[C@H](OC(=O)[C@H](O)[C@@H](NC(=O)c4ccccc4)c4ccccc4)C(C)=C1C3(C)C)[C@]1(OC(C)=O)CO[C@@H]1C[C@@H]2O | – | – | · | –
Brc1ccc(C2=Nn3c(nnc3-c3ccccc3)SC2)cc1 | – | – | – | –
COCc1c(C(=O)N/N=C/c2cccc(OC)c2O)nnn1-c1nonc1N | – | – | 73.0 | 61.0
CC(C)C(=O)Nc1ccc(NC(=O)c2ccco2)nc1 | – | – | 74 | –
Cc1c(C(=O)NCCC(C)C)oc2ccc3c(c12)C(=O)CC(C)(C)O3 | – | – | – | –
CCN(CC)c1ccc2cc(N3C(=O)CCC3=O)c(=O)oc2c1 | – | – | 62 | –
CCSCCOC(=O)c1[nH]c2c(c1C)C(=O)CC(c1cccs1)C2 (stereo unspecified) | – | – | 55 | –
c1cc(Nc2nc(NC3CC3)c3ncn(-c4ccsc4)c3n2)ncn1 | – | 7.4 | – | –
O=C(N/N=C\c1ccc(O)cc1O)c1ccc(=O)[nH]n1 | – | – | – | 60
COc1ccc(OC)c(C(=O)COc2ccccc2C#N)c1 | – | – | 41 | –
